Screens from PubChem BioAssay.
G9a inh = inhibitors of human histone lysine methyltransferase G9a; Q96KQ7; G9a H3K9 monomethylation, AlphaScreen, 2 h; Potency, µM (highest dose often 102 µM), actives largely listed as inhibitors; 350,000 compounds, 8.8% hits; AID 504332; further: nearly all actives have a fitted effect of over 75% in size
Target sequence (Q96KQ7 913-1193 limits assumed): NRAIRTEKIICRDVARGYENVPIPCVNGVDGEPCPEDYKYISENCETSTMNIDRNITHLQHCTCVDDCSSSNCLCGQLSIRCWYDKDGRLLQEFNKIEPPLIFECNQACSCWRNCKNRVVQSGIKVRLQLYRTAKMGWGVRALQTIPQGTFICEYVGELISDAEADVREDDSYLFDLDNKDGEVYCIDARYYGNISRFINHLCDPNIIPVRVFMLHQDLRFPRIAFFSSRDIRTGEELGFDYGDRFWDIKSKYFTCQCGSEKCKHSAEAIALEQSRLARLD
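Methyltransferase reactions run at room temperature for 2 h (20 nM enzyme, 500 nM biotin-H3K9 peptide, 20 uM SAM) after a 15 min compound preincubation; product detected by AlphaScreen beads and anti-H3K9me1 antibody.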
Sfp inh = inhibitors of Bacillus subtilis Sfp phosphopantetheinyl transferase. Q9F4F7. Biochemical Sfp PPTase activity, qHTS. Potency, µM, actives largely listed as inhibitors. 310,000 compounds, 3.5% hits. AID 1490;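 further: the enzyme is Sfp with the accession as filed and its product quenches rhodamine fluorescence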
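With Hepes-Na pH 7.6 buffer containing 10 mM MgCl2, Sfp (15 nM) modified BHQ-2-YbbR (12.5 uM) using rhodamine-CoA (5 uM). Two reads 30 minutes apart at 525/598 nm yielded each well's rate.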
VDR inh = vitamin D3 receptor (human) inhibition; VDR-SRC2-3 peptide fluorescence polarization, 2 h; Potency, µM, usual class: inhibitors; 400,000 compounds, 0.93% hits
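Inhibition of the VDR/SRC2-3 peptide interaction is quantified by fluorescence polarization. Compounds (23 nl, pintool) incubate with the reagents for 2 hours at ambient room temperature.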
ALOX12 inh = ALOX12 (human) lipoxygenase inhibition | 580,000 compounds, 1.1% hits | purified 12hLO, xylenol orange hydroperoxide absorbance | Potency, µM (series often up to 108 µM), hits mostly inhibitors | AID 1671190
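Purified human 12hLO at 150 nM in 25 mM Hepes, 0.01% Triton X-100, pH 7.0, preincubated 15 min at room temperature with compound. Reaction started with 40 uM arachidonic acid, 30 min at room temperature. Hydroperoxide measured by Fe-xylenol orange, 573/405 nm absorbance ratio.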
GRP78 ERSR act = inducers of ER stress response in human glioma cells; U87-MG GRP78 promoter luciferase reporter, 16 h; Potency, µM, hits mostly activators; 420,000 compounds, 0.02% hits; AID 602332; further: series mostly up to about 76 µM; nearly all actives have a fitted effect of over 35% in size
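ERSR induction read as luciferase luminescence (Bright-Glo, 10 min at room temperature) in stably transfected human U87-MG glioma cells exposed to compounds for 16 h, using GRP78 as sensor.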
A number is an active result; . = inactive; ? = inconclusive; / = no result given; [ ] = dose if it differs, or a comment. Only a selection was taken, and hits are over-represented in it overall. The call rests on the fitted dose curve; in most records, active means well fitted curve in the direction sought with a large enough effect; inconclusive means small, poorly fitted or top-dose-only effect, or another doubt; inactive means no such curve, though single readings can be large; an effect the other way counts as inactive or inconclusive.

SMILES	G9a inh	Sfp inh	VDR inh	ALOX12 inh	GRP78 ERSR act
O=C(/C=C/c1cccc([N+](=O)[O-])c1)c1ccccc1	/	.	20µM	/	/
CCCn1c(CSc2nnc(C3CC3)n2-c2ccccc2)nc2cc(S(=O)(=O)N(C)C)ccc21	/	/	/	.	/
COc1cccc(C(c2sc3nc(-c4ccco4)nn3c2O)N2CCCC2)c1 (stereo not drawn)	14µM	/	.	.	.
CCOC(=O)c1ccc(-c2ccc(/C=N/NC(=O)CN(c3cccc(C)c3)S(C)(=O)=O)o2)cc1	7.9µM	.	.	.	.
Nc1nccnc1C(=O)NCCC(c1ccccc1)c1ccccc1	/	/	/	.	/
CC(C(=O)O)n1nnc2ccccc21 (stereo not drawn)	/	.	.	.	.
COc1ccc2oc(=O)c(-c3ccc(OCC(=O)N4CCN(C=O)CC4)cc3)cc2c1	/	/	/	.	/
Cc1ccc(S(=O)(=O)N2CCCCC2)cc1NC(=O)CNc1ccccc1N1CCCC1=O	.[12.7 µM]	/	.	.	.
Cc1ccc(NC(=O)Cn2c(O)c(N=NC(N)=O)c3ccccc32)cc1	.	.	.	.	.
CC(=O)C1=C(C)NC(SCC(=O)c2ccc(-c3ccccc3)cc2)=C(C#N)C1c1cccnc1 (stereo not drawn)	16µM	22µM	/	/	/
OC(COc1ccc2cc(Br)ccc2c1)CN1CCCC1 (stereo not drawn)	.[12.7 µM]	79.4µM	.	.	.
COc1ccc(N2CCN(C(=O)c3ccc(N(C)S(=O)(=O)c4ccc(C)cc4)cc3)CC2)cc1	.[0.501 µM]	.	.	.	.
O=S(=O)(c1cccs1)N1CCCC(c2nc(-c3ccccc3)no2)C1 (stereo not drawn)	/	/	/	.	/
OCC1(CN2CCCC2)CCN(Cc2ccc(Cl)c(F)c2)CC1	/	/	/	.	/
Fc1ccc(OCCc2noc(C3CCCNC3)n2)cc1 (stereo not drawn)	/	/	/	.	/
COc1ccc(N2CCN(Cc3nc4c(c(=O)[nH]c(=O)n4C)n3Cc3ccccc3C)CC2)cc1	28.2µM	/	.	?	.
Cc1ccc(CNC(=O)CCC2CCCN(Cc3cccc4ncccc34)C2)o1 (stereo not drawn)	.	.	.	.	.
COc1ccccc1-c1n[nH]c(=S)n1-c1ccccc1	2.5µM	.	.	?	.
O=C(O)CCCN1C(=O)/C(=C/c2ccc(-c3nc4ccccc4s3)o2)SC1=S	?	40µM	.	?	.
Cc1ccc(OCCN(C)C(=O)c2cc(=O)[nH]c3ccccc23)cc1	/	/	/	.	/
O=C(COc1ccc([N+](=O)[O-])cc1)Nc1nc(-c2ccccn2)cs1	35µM	/	.	.	.
O=[N+]([O-])/C(C(Cl)=C(Cl)Cl)=C(/Sc1ccccc1)N1CCCCC1	/	.	.	?	.
Cc1cc(C)c(C(=O)c2cccs2)c(C)c1	/	/	.	?	.
COc1ccc(-n2c(Cc3cccn3C)nnc2SCC(=O)Nc2ccc(C)cc2C)cc1	45µM	.	?	.	.
CC1CCN(c2nc(Cl)nc(Nc3ccc([N+](=O)[O-])cc3)n2)CC1	45µM	.	.	.	.
SMILES	G9a inh	Sfp inh	VDR inh	ALOX12 inh	GRP78 ERSR act
CCC1Oc2ccc(NC(=O)c3ccc([N+](=O)[O-])cc3)cc2CN(C(C)CC)C1=O (stereo not drawn)	/	/	/	.	/
Cn1c(-c2cccc(Br)c2)cnc1NCc1cccc(F)c1	3.98µM	/	.	11.2µM	.
COc1ccc(-c2n[nH]c(=S)n2/N=C/C=C/c2ccccc2OC)cc1	1.26µM	.	.	?	.
CC1(Br)C(Sc2ccccc2[N+](=O)[O-])=Nc2ccccc21 (stereo not drawn)	/	/	/	7.9µM	/
CCCCc1ccc(-n2nc3cc(C)c(NC(=O)Cc4ccccc4)cc3n2)cc1	1.41µM	/	.	?	.
CC(C)(C)C(=O)Nc1cc(S(=O)(=O)Nc2ccc(Cl)cc2)ccc1O	.	.	.	39.8µM	.
COc1ccc(-c2cn3nc(N4CCCC(C(=O)NCCc5cccs5)C4)sc3n2)cc1 (stereo not drawn)	/	/	/	.	/
O=[N+]([O-])/C(C(Cl)=C(Cl)Cl)=C1\Nc2ccccc2O1	35µM	.	.	.	.
O=C1C(Cl)=C(N2CCCCCC2)C(=O)N1c1ccccc1Cl	.	.	.	?	.
O=C(Cn1cnc([N+](=O)[O-])n1)N/N=C/c1cccc2ccccc12	45µM	.	.	.	.
